Reference: PubChem BioAssay (NCI)
The panel holds about 79,000 compounds, 15% with a hit somewhere; the sample as a whole holds those more often. A number with no mark means an inactive call. Activity calls are given as the source filed them. No stated cut-off is given here; in the data, active means growth inhibition above about 70%; inactive means the rest.

Assay: NCI Yeast Anticancer Drug Screen. Data for the rad50 strain (AID 155);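 further: 0% = growth of vehicle-only cultures of the same strain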
Conditions: S. cerevisiae rad50 strain growth inhibition; at 50.0 µM; hits give high values
How it was run: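 Inhibition values express reduced yeast growth in compound-treated cultures relative to vehicle-treated controls.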
Compound COc1ccc2c3c1OC1C(O)C=CC4C(C2)N(N=O)CCC341 (stereo not drawn) has a growth inhibition of -3.2%. CCN(CC)C1CCCCC1 showed a growth inhibition of 19.8%. With COc1ccc2c(c1OC(C)=O)-c1cc(OC(C)=O)cc3c1C(C2)NCC3 (stereo not drawn) the growth inhibition was 11.7%. Work on CC1(C)N=C(N)N=C(N)N1c1ccc(OCCOc2ccc(S(=O)(=O)F)cc2)cc1 yielded a growth inhibition of -11.1%. With C[N+](C)(Cc1ccc([N+](=O)[O-])cc1)c1ccc(N(CCCl)CCCl)cc1 the growth inhibition was -4%. For [Cl][Pt]([Cl])[Cl].[NH-]C1CN2CCC1CC2 (stereo not drawn), the growth inhibition was 19.9%. For [CH3][Sn]([CH3])([Br])[CH2]CCCBr, the growth inhibition was 98.9% (active). With CCCCCCCCCCCCCCCCP(=O)(O)OP(=O)(O)OCC1OC(n2cnc3c(N)ncnc32)C(O)C1O (stereo not drawn) the growth inhibition was 58.3%. CCCOP(=O)(OCCC)C(=O)Nc1ccc(Br)cc1 showed a growth inhibition of -25.7%. Compound [Cl][Pt][Cl].c1ccc([PH+](c2ccccc2)c2ccccc2)cc1.c1ccc([PH+](c2ccccc2)c2ccccc2)cc1 has a growth inhibition of -1.7%. With CN(C)c1ccc(C=O)cc1.[C-]#[O+].[C-]#[O+].[C-]#[O+].[Cr] the growth inhibition was -66.2%. CN(C)c1ccc([N+](=O)[O-])c([N+](=O)[O-])c1 showed a growth inhibition of -14.8%. Compound CC1(C)CN=C(Nc2ccc(Cl)cc2)S1 has a growth inhibition of 13.9%. N[C@@H](Cc1ccc2oc3cc(=O)c4ccccc4c-3nc2c1)C(=O)O gave a growth inhibition of 26%. With CC1=CC(=O)C2=C(C)C[C@H](O)[C@@H]3[C@H](OC(=O)[C@H]3C)[C@@H]12 the growth inhibition was -2.45%. CCOP(=O)(OCC)C(O)c1ccc(Cl)cc1 (stereo not drawn) gave a growth inhibition of -5.1%. Compound c1ccc(N=Nc2ccccc2)cc1 has a growth inhibition of -1.25%. Compound CNC(=O)N1CN(c2ccccc2)C2(CCN(CCCC3(c4ccc(F)cc4)OCCO3)CC2)C1=O has a growth inhibition of -16%. O=C1C(=C([O-])c2ccccc2)C(=O)c2ccccc21.O=C1C(=C([O-])c2ccccc2)C(=O)c2ccccc21.[Fe+2] gave a growth inhibition of 19.4%. C[C@]12CCC(=O)C=C1CC[C@@H]1[C@@H]2CC[C@]2(C)C(=O)[C@H](n3ccnc3)C[C@@H]12 gave a growth inhibition of -1.35%. For Cc1cc(C(C)(C)C)ccc1O, the growth inhibition was 27.4%. For [NH-]C(CCC(N)=O)C(=O)O.[NH-]C(CCC(N)=O)C(=O)O.[Pd+2] (stereo not drawn), the growth inhibition was -14.6%. For CC1C(C)(C)P(=O)(Oc2ccc3ccccc3c2)C1(C)C (stereo not drawn), the growth inhibition was 71.6% (active). Work on c1ccc(-c2ccc[n+](CC[n+]3cccc(-c4ccccn4)c3)c2)nc1 yielded a growth inhibition of 0.3%. Compound O=C(O)C(O)CO.[Pb] (stereo not drawn) has a growth inhibition of -1.95%. Compound Cc1ccc(S(N)(=O)=O)cc1 (tested in a mixture with another compound) has a growth inhibition of 14.9%. Cc1ccc2nc(CCl)[nH]c2c1 gave a growth inhibition of 31.6%. CCCCS(=O)(=O)C(c1ccccc1)c1ccccc1 gave a growth inhibition of 69.2%. With CCOP(=O)(OCC)/C(C#N)=C/C=C/c1ccco1 the growth inhibition was 2.65%. For OC1(C#[C][Hg][C]#CC2(O)CCCCC2)CCCCC1, the growth inhibition was 95.2% (active). CCOc1cc(CCNC)c2c(ccc3ccc(OC)c(O)c32)c1OC showed a growth inhibition of 27.2%. In the case of Oc1cc(Cl)ccc1Cl, the growth inhibition is reported as 98.2% (active). For C[C@]12CC[C@H]3[C@@H](CCC4=C(Br)C(=O)CC[C@@H]43)[C@@H]1CC[C@@H]2O, the growth inhibition was 9.5%. In the case of COc1cc(C=Nc2ccc(C(=O)O)c(O)c2)ccc1N(CCCl)CCCl, the growth inhibition is reported as 60.8%. Cc1cc2oc(=O)c3c(c2c(O)c1CN1CCOCC1)CCCC3 gave a growth inhibition of 34.1%. CC1=C(C)C(=O)O[C@@H]([C@](C)(O)[C@]2(O)CC[C@@]3(O)[C@@H]4C[C@H]5O[C@]56[C@@H](O)C=CC(=O)[C@]6(C)[C@H]4CC[C@]23C)C1 showed a growth inhibition of 14.9%. Compound CC(C)/C=C/C1(C(C)C)C(=O)NC(=O)NC1=O has a growth inhibition of 19.5%. COC(=O)C(Cl)Cl showed a growth inhibition of 9.2%. In the case of NC(=O)c1cc(N(CCCl)CCCl)c([N+](=O)[O-])cc1[N+](=O)[O-], the growth inhibition is reported as 38.9%.

Assay: NCI Yeast Anticancer Drug Screen. Data for the mec2-1 strain (AID 157)
Conditions: S. cerevisiae mec2-1 strain, at 50.0 µM, hits give high values
How it was run: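 Readout is yeast growth inhibition, normalised to vehicle-treated controls, in the mec2-1 strain exposed to compound.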
Work on COc1ccc2c3c1OC1C(O)C=CC4C(C2)N(N=O)CCC341 (stereo not drawn) yielded a growth inhibition of 9.6%. CCN(CC)C1CCCCC1 gave a growth inhibition of 16.1%. Work on COc1ccc2c(c1OC(C)=O)-c1cc(OC(C)=O)cc3c1C(C2)NCC3 (stereo not drawn) yielded a growth inhibition of -4%. CC1(C)N=C(N)N=C(N)N1c1ccc(OCCOc2ccc(S(=O)(=O)F)cc2)cc1 gave a growth inhibition of -14.4%. In the case of C[N+](C)(Cc1ccc([N+](=O)[O-])cc1)c1ccc(N(CCCl)CCCl)cc1, the growth inhibition is reported as -24.3%. For [Cl][Pt]([Cl])[Cl].[NH-]C1CN2CCC1CC2 (stereo not drawn), the growth inhibition was 19.4%. In the case of [CH3][Sn]([CH3])([Br])[CH2]CCCBr, the growth inhibition is reported as 99.5% (active). CCCCCCCCCCCCCCCCP(=O)(O)OP(=O)(O)OCC1OC(n2cnc3c(N)ncnc32)C(O)C1O (stereo not drawn) gave a growth inhibition of 53.2%. Compound CCCOP(=O)(OCCC)C(=O)Nc1ccc(Br)cc1 has a growth inhibition of 2.95%. [Cl][Pt][Cl].c1ccc([PH+](c2ccccc2)c2ccccc2)cc1.c1ccc([PH+](c2ccccc2)c2ccccc2)cc1 showed a growth inhibition of 4.75%. In the case of CN(C)c1ccc(C=O)cc1.[C-]#[O+].[C-]#[O+].[C-]#[O+].[Cr], the growth inhibition is reported as -35.5%. Compound CN(C)c1ccc([N+](=O)[O-])c([N+](=O)[O-])c1 has a growth inhibition of -12.5%. Compound CC1(C)CN=C(Nc2ccc(Cl)cc2)S1 has a growth inhibition of 1.45%. Work on N[C@@H](Cc1ccc2oc3cc(=O)c4ccccc4c-3nc2c1)C(=O)O yielded a growth inhibition of 32.9%. CC1=CC(=O)C2=C(C)C[C@H](O)[C@@H]3[C@H](OC(=O)[C@H]3C)[C@@H]12 showed a growth inhibition of 2.95%. In the case of CCOP(=O)(OCC)C(O)c1ccc(Cl)cc1 (stereo not drawn), the growth inhibition is reported as -13.8%. With c1ccc(N=Nc2ccccc2)cc1 the growth inhibition was -7.5%. CNC(=O)N1CN(c2ccccc2)C2(CCN(CCCC3(c4ccc(F)cc4)OCCO3)CC2)C1=O showed a growth inhibition of -9.5%. Work on O=C1C(=C([O-])c2ccccc2)C(=O)c2ccccc21.O=C1C(=C([O-])c2ccccc2)C(=O)c2ccccc21.[Fe+2] yielded a growth inhibition of 28.9%. In the case of C[C@]12CCC(=O)C=C1CC[C@@H]1[C@@H]2CC[C@]2(C)C(=O)[C@H](n3ccnc3)C[C@@H]12, the growth inhibition is reported as 2.45%. Compound Cc1cc(C(C)(C)C)ccc1O has a growth inhibition of -4.1%. [NH-]C(CCC(N)=O)C(=O)O.[NH-]C(CCC(N)=O)C(=O)O.[Pd+2] (stereo not drawn) showed a growth inhibition of -3.2%. For CC1C(C)(C)P(=O)(Oc2ccc3ccccc3c2)C1(C)C (stereo not drawn), the growth inhibition was 55.3%. With c1ccc(-c2ccc[n+](CC[n+]3cccc(-c4ccccn4)c3)c2)nc1 the growth inhibition was -9.4%. O=C(O)C(O)CO.[Pb] (stereo not drawn) gave a growth inhibition of 0.35%. Work on Cc1ccc(S(N)(=O)=O)cc1 (tested in a mixture with another compound) yielded a growth inhibition of 7.9%. With Cc1ccc2nc(CCl)[nH]c2c1 the growth inhibition was -5.65%. With CCCCS(=O)(=O)C(c1ccccc1)c1ccccc1 the growth inhibition was 97.4% (active). Work on CCOP(=O)(OCC)/C(C#N)=C/C=C/c1ccco1 yielded a growth inhibition of -21.3%. With OC1(C#[C][Hg][C]#CC2(O)CCCCC2)CCCCC1 the growth inhibition was 89.5% (active). CCOc1cc(CCNC)c2c(ccc3ccc(OC)c(O)c32)c1OC showed a growth inhibition of -0.4%. For Oc1cc(Cl)ccc1Cl, the growth inhibition was 99% (active). With C[C@]12CC[C@H]3[C@@H](CCC4=C(Br)C(=O)CC[C@@H]43)[C@@H]1CC[C@@H]2O the growth inhibition was 2.3%. In the case of COc1cc(C=Nc2ccc(C(=O)O)c(O)c2)ccc1N(CCCl)CCCl, the growth inhibition is reported as 15.1%. In the case of Cc1cc2oc(=O)c3c(c2c(O)c1CN1CCOCC1)CCCC3, the growth inhibition is reported as 14.4%. With CC1=C(C)C(=O)O[C@@H]([C@](C)(O)[C@]2(O)CC[C@@]3(O)[C@@H]4C[C@H]5O[C@]56[C@@H](O)C=CC(=O)[C@]6(C)[C@H]4CC[C@]23C)C1 the growth inhibition was 24.9%. In the case of CC(C)/C=C/C1(C(C)C)C(=O)NC(=O)NC1=O, the growth inhibition is reported as 9.5%. In the case of COC(=O)C(Cl)Cl, the growth inhibition is reported as -17.1%. NC(=O)c1cc(N(CCCl)CCCl)c([N+](=O)[O-])cc1[N+](=O)[O-] showed a growth inhibition of -11.1%.
